# Assay results reported in PubChem BioAssay (NCI).
# This is part of a sample that, as a whole, favours compounds with a hit. Of some 79,000 tested, about 15% had one in any assay. Unmarked numbers belong to inactive results. Calls of active or inactive are those of the source. Rule as the data show it: active = growth inhibition above about 70%; inactive = the rest.
# How the values were obtained:
# [1] = NCI Yeast Anticancer Drug Screen. Data for the rad50 strain (AID 155);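 also: 0% = growth of vehicle-only cultures of the same strain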; settings: S. cerevisiae rad50 strain growth inhibition, stronger effect = higher value
# Summary of the method: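 Growth of the mutant yeast was measured after compound exposure and referenced to vehicle-treated cultures.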
# [2] = NCI Yeast Anticancer Drug Screen. Data for the mec2-1 strain (AID 157); settings: S. cerevisiae mec2-1 strain, stronger effect = higher value
# Summary of the method: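 Mutant yeast (mec2-1) grown with compound; growth inhibition relative to vehicle control reported.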
# [3] = NCI Yeast Anticancer Drug Screen. Data for the sgs1 mgt1 strain (AID 161);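 also: 0% = growth of cultures given vehicle only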; settings: S. cerevisiae sgs1 mgt1 strain, stronger effect = higher value
# Summary of the method: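 Percent growth inhibition was derived by comparing compound-exposed mutant yeast with vehicle-exposed cultures. The strain carries alterations in DNA damage repair.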
# [4] = NCI Yeast Anticancer Drug Screen. Data for the cln2 rad14 strain (AID 165);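 also: 0% = growth equal to vehicle treated cultures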; settings: S. cerevisiae cln2 rad14 strain, stronger effect = higher value
# Summary of the method: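 Readout is yeast growth inhibition versus vehicle-treated controls, using a strain with cln2 and rad14 alterations exposed to compound.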
# [5] = NCI Yeast Anticancer Drug Screen. Data for the bub3 strain (AID 167); settings: S. cerevisiae bub3 mutant strain, stronger effect = higher value
# Summary of the method: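 Whole-cell yeast assay. The mutant strain was incubated with compounds, and growth inhibition was determined by comparison with vehicle-treated cells.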
# [6] = NCI Yeast Anticancer Drug Screen. Data for the mlh1 rad18 strain (AID 175); settings: S. cerevisiae mlh1 rad18 strain growth inhibition, stronger effect = higher value
# Summary of the method: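 Genetically defined yeast (DNA repair-deficient) exposed to compounds; growth inhibition determined relative to vehicle.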
# [7] = at 5.0 µM (retest, dose inferred, filed as 0.5)
# [8] = at 50.0 µM (retest, dose inferred, filed as 5.0)
SMILES,"growth inhibition [1, 7]","growth inhibition [1, 8]",growth inhibition ([1]; at 50.0 µM),"growth inhibition [2, 7]","growth inhibition [2, 8]",growth inhibition ([2]; at 50.0 µM),"growth inhibition [3, 7]","growth inhibition [3, 8]",growth inhibition ([3]; at 50.0 µM),"growth inhibition [4, 7]","growth inhibition [4, 8]",growth inhibition ([4]; at 50.0 µM),"growth inhibition [5, 7]","growth inhibition [5, 8]",growth inhibition ([5]; at 50.0 µM),"growth inhibition [6, 7]","growth inhibition [6, 8]",growth inhibition ([6]; at 50.0 µM)
Cc1cc2nc3n(c2cc1C)C(c1c(F)cccc1F)SC3 (configuration not stated),25%,24%,-6.85%,16%,12%,-14.7%,27%,24%,9.1%,12%,23%,-6.1%,26%,25%,30.5%,26%,22%,-0.35%
O=C1c2ccccc2CN1Cc1ccc(Cl)c(Cl)c1,-1%,93% (active),84.4% (active),-3%,95% (active),42.2%,-1%,96% (active),93.1% (active),-1%,81% (active),45.5%,3%,92% (active),79.4% (active),-2%,91% (active),65%
CC(=O)c1c(O)c(C)c(O)c2c1OC1=CC(=O)c3c(C)noc3C12C (configuration not stated),-1%,10%,24.9%,-3%,7%,26.1%,-2%,10%,-2.55%,10%,16%,25.3%,-9%,1%,12.8%,-1%,10%,54.1%
CC(=O)Nc1cccc(Oc2ccc(Br)cc2[N+](=O)[O-])c1,-3%,66%,58.5%,1%,78% (active),10%,9%,94% (active),83.1% (active),0%,47%,24.7%,-1%,63%,42.6%,20%,89% (active),70.5% (active)
Clc1ccccc1/C=C/c1ccnc2ccccc12,1%,99% (active),97.7% (active),17%,99% (active),97.8% (active),14%,99% (active),97.9% (active),-19%,98% (active),96.8% (active),-3%,99% (active),97.9% (active),-5%,99% (active),98.2% (active)
Cc1c(Cl)c(S(N)(=O)=O)cc2c1NC=NS2(=O)=O,10%,-10%,7.45%,-1%,2%,-22.8%,-2%,-14%,-26.1%,7%,9%,22.4%,-13%,-3%,-20.4%,-3%,10%,-16.6%
CCC[CH2][Sn]([CH2]CCC)([O]C(=O)c1cccc(F)c1F)[O]C(=O)c1cccc(F)c1F,73% (active),73% (active),86.6% (active),62%,62%,88% (active),78% (active),78% (active),86.5% (active),55%,55%,88.7% (active),62%,62%,87.9% (active),67%,67%,86.4% (active)
C/C=C/C/S(=N\S(=O)(=O)c1ccc(C)cc1)c1ccccc1 (configuration not stated),4%,93% (active),96.7% (active),4%,88% (active),95.5% (active),11%,97% (active),81.5% (active),1%,73% (active),40.9%,-7%,97% (active),94.7% (active),5%,95% (active),93.3% (active)
Oc1ccccc1C(c1cc2c(cc1O)OCO2)N1CCOCC1 (configuration not stated),-23%,99% (active),87.3% (active),-28%,100% (active),88.7% (active),-51%,99% (active),89.8% (active),-12%,99% (active),91% (active),-34%,99% (active),91.3% (active),1%,99% (active),91.9% (active)
NCC1CCNCC1,2%,-6%,-16.7%,-2%,-19%,-9.25%,2%,3%,-15.2%,0%,-6%,16%,-5%,1%,3.9%,10%,0%,-4%
O=[N+]([O-])c1cc(Cl)cc(C(c2cc(Cl)cc([N+](=O)[O-])c2O)C(Cl)(Cl)Cl)c1O,52%,94% (active),97.7% (active),50%,98% (active),98.4% (active),38%,92% (active),98.1% (active),36%,96% (active),97% (active),33%,96% (active),97.2% (active),66%,96% (active),98.3% (active)
O=C(O)Cc1c(-c2noc(-c3ccccc3)c2CC(=O)O)noc1-c1ccccc1,-10%,-3%,28.5%,8%,-2%,46.8%,-16%,-8%,26.6%,1%,-10%,58.4%,-7%,0%,97.1% (active),4%,-9%,40.1%
CCCCCC(Oc1ccc(Cl)cc1)C(=O)O (configuration not stated),2%,84% (active),81.7% (active),2%,83% (active),58.5%,3%,85% (active),80.2% (active),-1%,87% (active),75.5% (active),7%,87% (active),71.5% (active),-15%,89% (active),83.2% (active)
Cc1cc2c(c(C(N)=O)c1C)-c1cccc(F)c1C2=O,4%,47%,77.4% (active),4%,20%,7.15%,20%,20%,37.6%,-1%,14%,75.5% (active),2%,32%,16%,1%,32%,90.5% (active)
O=C(O)c1ccccc1NC(c1ccccc1)c1ccc2cccnc2c1O (configuration not stated),-15%,94% (active),96.8% (active),-3%,91% (active),93% (active),0%,87% (active),96.8% (active),-39%,88% (active),93.3% (active),-17%,95% (active),93.7% (active),-14%,96% (active),93.5% (active)
O=C(c1ccc(Cl)cc1)C1OC12C(=O)Nc1c(Cl)cc(Cl)cc12 (configuration not stated),1%,99% (active),99.2% (active),3%,99% (active),99.2% (active),22%,99% (active),99.2% (active),5%,99% (active),99.1% (active),-1%,99% (active),99.2% (active),4%,99% (active),98.5% (active)
O=c1c2c3ccccc3[nH]c2c2cccc3c2n1CCC3,4%,92% (active),88.7% (active),5%,88% (active),90% (active),13%,89% (active),88.2% (active),-1%,69%,83.5% (active),11%,96% (active),89.3% (active),13%,94% (active),88.8% (active)
CN1CCC(CCC(=O)OC(C)(C)C)(CN2c3ccccc3Sc3ccccc32)C1 (configuration not stated),-4%,98% (active),99.5% (active),-14%,96% (active),99.8% (active),-12%,96% (active),99.7% (active),-12%,97% (active),96.7% (active),-2%,78% (active),96.5% (active),19%,99% (active),99.6% (active)
CN(Cc1ccccc1)CC(O)c1cc(-c2ccc(Cl)cc2)nc2ccccc12 (configuration not stated),-1%,99% (active),98.8% (active),2%,100% (active),98.5% (active),24%,100% (active),99.2% (active),1%,99% (active),98.4% (active),7%,99% (active),98% (active),10%,99% (active),98.3% (active)
